What all share (conditions): treatment time: 24 h
For assay [1], the system named is A549-ACTB-RAB5A. Briefly: lowest phenotypically active concentration; higher = less potent. In short, it runs like this:
(§1)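 The reporter lines, fifteen in total and built by gene editing in A549, HepG2 and WPMY1 cells, used BFP for segmentation alongside GFP and RFP/FusionRed markers. Each was treated at 0.3, 1, 3 or 9 µM for 24 h in four wells and then imaged live, with live-cell features normalised to solvent control wells. Deviation meant ≥3 of 4 wells beyond the 95th percentile of control Euclidean distances; reproducibility meant a median replicate Pearson correlation above the 95th percentile of non-replicates. Only conditions meeting both were scored as phenotypically active.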

The subject of assay [2] is A549-GM130-SQSTM1. The assay is described as above. In short, it runs like this:
as §1

Assay [3] relates to A549-TUBA1B-RELA. The assay is described as above. The procedure, abridged: as §1
The test system of assay [4] is HepG2-ACTB-RAB5A. Described as above. The procedure, abridged: as §1
Assay [5] has as its system WPMY1-GM130-SQSTM1. Described as above. The procedure, abridged:
as §1

In assay [6] the test system is A549-ACTB-RAB5A. Briefly: phenotypically active (imaging signature differs from DMSO and reproducible) at any of 0.3-9 uM (binary (1 = active, 0 = inactive)); higher = active. In short, it runs like this:
as §1

The test system of another assay is A549-CANX-COX4. The assay is described as above. The procedure, abridged:
as §1

Assay [7] concerns A549-GM130-SQSTM1. The description is as above. The procedure, abridged:
as §1

The subject of the next assay is A549-TP53BP1-CLTA. Described as above. The procedure, abridged: as §1
In assay [8] the test system is A549-TUBA1B-RELA. Described as above. In short, it runs like this: as §1
The subject of assay [9] is HepG2-ACTB-RAB5A. The assay is described as above. The procedure, abridged: as §1
The subject of a further assay is HepG2-CANX-COX4. The assay is described as above. In short, it runs like this: as §1
The test system of the next assay is HepG2-GM130-SQSTM1. Described as above. In short, it runs like this: as §1
The next assay deals with HepG2-TP53BP1-CLTA. The assay is described as above. The procedure, abridged: as §1
A further assay has as its system HepG2-TUBA1B-RELA. The description is as above. The procedure, abridged:
as §1

Another assay concerns WPMY1-ACTB-RAB5A. Described as above. The procedure, abridged: as §1
A further assay deals with WPMY1-CANX-COX4. Described as above. In short, it runs like this:
as §1

Assay [10] has as its system WPMY1-GM130-SQSTM1. The description is as above. In short, it runs like this: as §1
Another assay has as its system WPMY1-TP53BP1-CLTA. Described as above. In short, it runs like this:
as §1

In a further assay the test system is WPMY1-TUBA1B-RELA. Described as above. The procedure, abridged:
as §1

We go through 5 molecules from the supplement of paper PMC7411054.

On to `Cc1c(O)cccc1C(=O)N[C@@H](CSc1ccccc1)[C@H](O)CN1C[C@H]2CCCC[C@H]2C[C@H]1C(=O)NC(C)(C)C` [nelfinavir], for which the “lowest phenotypically active concentration” value amounted to 9 µM with A549-ACTB-RAB5A [1]; 9 µM in the assay on A549-GM130-SQSTM1 [2]; 9 µM in the assay on A549-TUBA1B-RELA [3]; 9 µM with HepG2-ACTB-RAB5A [4]; 3 µM in the assay with WPMY1-GM130-SQSTM1 [5]. Also, the phenotypically active with A549-ACTB-RAB5A [6] was 1 (active); in the assay on A549-CANX-COX4, 0 (inactive); with A549-GM130-SQSTM1 [7] it was 1 (active); in the assay on A549-TP53BP1-CLTA, 0 (inactive); in the assay on A549-TUBA1B-RELA [8] it was 1 (active); in the assay with HepG2-ACTB-RAB5A [9] it was 1 (active). Also, the phenotypically active in the assay on HepG2-CANX-COX4 is 1 (active); with HepG2-GM130-SQSTM1 it was 1 (active); in the assay on HepG2-TP53BP1-CLTA it was 0 (inactive); in the assay on HepG2-TUBA1B-RELA, 1 (active); with WPMY1-ACTB-RAB5A, 1 (active); with WPMY1-CANX-COX4, 1 (active). Also, the phenotypically active was 1 (active) in the assay on WPMY1-GM130-SQSTM1 [10], 0 (inactive) in the assay on WPMY1-TP53BP1-CLTA and 1 (active) in the assay with WPMY1-TUBA1B-RELA.
`COc1cc(NC(=O)c2cccc(-n3cc(NC(=O)Nc4cccc(C)c4)cn3)c2)cc(OC)c1OC`: the “lowest phenotypically active concentration” value with A549-ACTB-RAB5A [1] amounted to 9 µM; with A549-GM130-SQSTM1 [2], 3 µM; in the assay on A549-TUBA1B-RELA [3] it was 9 µM; with HepG2-ACTB-RAB5A [4] it was 9 µM; in the assay with WPMY1-GM130-SQSTM1 [5] it was 9 µM. In addition, the phenotypically active with A549-ACTB-RAB5A [6] is 1 (active); with A549-CANX-COX4, 0 (inactive); in the assay with A549-GM130-SQSTM1 [7], 1 (active); in the assay with A549-TP53BP1-CLTA, 0 (inactive); in the assay on A549-TUBA1B-RELA [8], 1 (active); in the assay with HepG2-ACTB-RAB5A [9], 1 (active). Besides, the phenotypically active with HepG2-CANX-COX4, with HepG2-GM130-SQSTM1, in the assay with HepG2-TP53BP1-CLTA, in the assay with HepG2-TUBA1B-RELA, with WPMY1-ACTB-RAB5A and in the assay on WPMY1-CANX-COX4 was 0 (inactive) throughout. Moreover, the figures for the phenotypically active with WPMY1-GM130-SQSTM1 [10], in the assay with WPMY1-TP53BP1-CLTA and in the assay on WPMY1-TUBA1B-RELA were 1 (active), 0 (inactive) and 1 (active), respectively.
For the molecule `CC(=O)Nc1ccc(NC(=S)NC(=O)c2ccc(C(C)(C)C)cc2)cc1` [Tenovin-1], the “lowest phenotypically active concentration” value in the assay with A549-ACTB-RAB5A [1], with A549-GM130-SQSTM1 [2], with A549-TUBA1B-RELA [3] and in the assay on WPMY1-GM130-SQSTM1 [5] was 1 µM each time. Moreover, the phenotypically active with A549-ACTB-RAB5A [6] was 1 (active); in the assay on A549-CANX-COX4, 0 (inactive); in the assay on A549-GM130-SQSTM1 [7] it was 1 (active); in the assay with A549-TP53BP1-CLTA, 0 (inactive); in the assay with A549-TUBA1B-RELA [8], 1 (active); in the assay with HepG2-ACTB-RAB5A [9], 0 (inactive). Moreover, the phenotypically active with HepG2-CANX-COX4 is 1 (active); with HepG2-GM130-SQSTM1, 0 (inactive); in the assay on HepG2-TP53BP1-CLTA it was 1 (active); with HepG2-TUBA1B-RELA, 1 (active); in the assay with WPMY1-ACTB-RAB5A it was 1 (active); with WPMY1-CANX-COX4, 1 (active). In addition, the phenotypically active in the assay on WPMY1-GM130-SQSTM1 [10], in the assay with WPMY1-TP53BP1-CLTA and with WPMY1-TUBA1B-RELA was 1 (active) in each case.
With `O=C(CCCN1CCC(O)(c2ccc(Cl)cc2)CC1)c1ccc(F)cc1` [haloperidol], the “lowest phenotypically active concentration” value with A549-ACTB-RAB5A [1] was found to be 3 µM; in the assay with A549-GM130-SQSTM1 [2], 9 µM; in the assay with A549-TUBA1B-RELA [3], 9 µM; with HepG2-ACTB-RAB5A [4] it was 9 µM; with WPMY1-GM130-SQSTM1 [5] it was 9 µM. The phenotypically active with A549-ACTB-RAB5A [6] was 1 (active); in the assay with A549-CANX-COX4, 0 (inactive); with A549-GM130-SQSTM1 [7], 1 (active); in the assay on A549-TP53BP1-CLTA it was 0 (inactive); in the assay on A549-TUBA1B-RELA [8], 1 (active); with HepG2-ACTB-RAB5A [9], 1 (active). Also, the phenotypically active was 0 (inactive) with HepG2-CANX-COX4; 1 (active) with HepG2-GM130-SQSTM1; 1 (active) with HepG2-TP53BP1-CLTA; 1 (active) in the assay with HepG2-TUBA1B-RELA; 0 (inactive) with WPMY1-ACTB-RAB5A; 0 (inactive) in the assay with WPMY1-CANX-COX4. In addition, the values for the phenotypically active in the assay on WPMY1-GM130-SQSTM1 [10], in the assay on WPMY1-TP53BP1-CLTA and with WPMY1-TUBA1B-RELA were 1 (active), 0 (inactive) and 0 (inactive), respectively.
As to `CNCCCN1c2ccccc2CCc2ccccc21` [desipramine], the “lowest phenotypically active concentration” value in the assay with A549-ACTB-RAB5A [1] was 9 µM; in the assay on A549-GM130-SQSTM1 [2] it was 3 µM; in the assay on A549-TUBA1B-RELA [3], 9 µM; in the assay with HepG2-ACTB-RAB5A [4], 9 µM; in the assay on WPMY1-GM130-SQSTM1 [5] it was 9 µM. Moreover, the phenotypically active in the assay with A549-ACTB-RAB5A [6] is 1 (active); in the assay on A549-CANX-COX4, 0 (inactive); with A549-GM130-SQSTM1 [7] it was 1 (active); in the assay on A549-TP53BP1-CLTA, 0 (inactive); with A549-TUBA1B-RELA [8], 1 (active); with HepG2-ACTB-RAB5A [9], 1 (active). Besides, the phenotypically active was 0 (inactive) with HepG2-CANX-COX4; 0 (inactive) in the assay on HepG2-GM130-SQSTM1; 0 (inactive) in the assay with HepG2-TP53BP1-CLTA; 1 (active) in the assay with HepG2-TUBA1B-RELA; 1 (active) in the assay with WPMY1-ACTB-RAB5A; 0 (inactive) in the assay with WPMY1-CANX-COX4. Besides, the phenotypically active with WPMY1-GM130-SQSTM1 [10] is 1 (active); with WPMY1-TP53BP1-CLTA, 0 (inactive); with WPMY1-TUBA1B-RELA, 1 (active).
